Measurements published in ChEMBL document CHEMBL3988442, “University of Dundee, Small-Polar-MMV Screening Library” (2021).
Hit rate of the full screen: of about 38,000 compounds, about 1,200 (3.2%) showed an effect of 50% or more. The median lay at about -58%. Shown is part of a subset that was picked to be rich in strong results.

What follows are compounds tested on Plasmodium falciparum (assay: Calibr Malaria Delayed Death Assay SOP). Settings: concentration 4.99e-06 (unit not given; other assays of the set use mol/L).
Type: functional, organism-based
Parameters: scale not given: in the data most compounds retested in dose-response had high values
In the case of CCc1[nH]c2c(CNc3cncc(C(=O)N(C)C)n3)cc(F)cc2c1C, the “Percent Effect” value is reported as -100.3%.
For CCn1nc(C)c2nc(C)nc(NC3CCCC3)c21, the “Percent Effect” value was -48.65%.
In the case of Cc1cc(S(=O)(=O)N2CCCN3CCCC3C2)ccc1F (centres undefined), the “Percent Effect” value is reported as 67.89%.
For COc1cc2nc(NCc3scnc3C)nc(N)c2cc1OC, the “Percent Effect” value was 89.32%.
COCCN(CC1CCCN(C2Cc3ccccc3C2)C1)C(=O)COC (centres undefined) was tested, and the “Percent Effect” value was 37.76%.
In the case of CN(C)c1ccccc1CN1CCCCC1CNS(C)(=O)=O (centres undefined), the “Percent Effect” value is reported as 58.92%.
With CCn1ccnc1C1CCN(Cc2c(F)cccc2F)CC1 the “Percent Effect” value was -140%.
CCc1nn(C)c(Cl)c1CN1CCCC(c2cc(O)nc(C)n2)C1 (centres undefined) was tested, and the “Percent Effect” value was 11.23%.
OC(CN1CCOCC1)c1cc(Cl)ccc1Cl (centres undefined) was tested, and the “Percent Effect” value was -41.91%.
In the case of NC(=O)CN1CCC(NCc2cc(C(F)(F)F)ccc2Cl)CC1, the “Percent Effect” value is reported as -47.52%.
For COc1c(CNC2CCc3ccccc32)c(C)nn1C (centres undefined), the “Percent Effect” value was 30.71%.
Clc1ccc(C2(CNC3=NCCN3)CC2)cc1.I was tested, and the “Percent Effect” value was 82.97%.
In the case of Cc1noc([C@H]2CC[C@@H]3[C@@H](CCN3c3ncccn3)O2)n1, the “Percent Effect” value is reported as -94.2%.
COCCCNC(=O)c1c[nH]c2ccc(OC)cc12 was tested, and the “Percent Effect” value was -47.08%.
Cc1nccn1-c1ccc(=O)n(CCNC(=O)c2ccccn2)n1 was tested, and the “Percent Effect” value was -133.3%.
For c1ccc(-c2nnc([C@H]3CCN(C4CCOCC4)C3)o2)cc1, the “Percent Effect” value was -0.6483%.
With c1ccc(COC2CCN(Cc3cc4n(n3)CCCNC4)CC2)nc1 the “Percent Effect” value was -20.17%.
CCc1nnc(SCc2nonc2C)n1C was tested, and the “Percent Effect” value was -83.75%.
With CC(C)C(=O)N1CCCC2(CCCN2CC2CCCC2)C1.O=C(O)C(F)(F)F (centres undefined) the “Percent Effect” value was 59.96%.
With COC(=O)CCNC(=O)c1cc(-c2ccc(OC)cc2)nn1C the “Percent Effect” value was -127.7%.
For CCn1ccnc1CNCC(c1ccc(C)s1)N1CCOCC1 (centres undefined), the “Percent Effect” value was 52.86%.
O=C(Nc1ccccc1)N1C[C@H]2C[C@H](C(=O)N3CCOCC3)[C@@H](C1)O2 was tested, and the “Percent Effect” value was -95.7%.
For CCOC(=O)[C@H]1[C@@H](O)C(=O)N(C)C12CCN(C(=O)CC(C)(C)C)CC2, the “Percent Effect” value was -173.1%.
With CC(C)CC(=O)NS(=O)(=O)c1ccc2c(c1)OCCCO2 the “Percent Effect” value was -13.67%.
In the case of Cc1nc2c(N3CCN(Cc4ccccc4)CC3)nc(N)nc2n1C, the “Percent Effect” value is reported as -81.58%.
In the case of CCc1nc2n(n1)CC(NCc1noc(-c3ccc(C)cc3)n1)CC2 (centres undefined), the “Percent Effect” value is reported as -102.8%.
With CN(C)C(=O)CN1CCC2(COCc3cnc(N4CCOCC4)nc32)C1.O=C(O)C(F)(F)F (centres undefined) the “Percent Effect” value was 13%.
In the case of FC(F)(F)c1cccc(C2(CNCc3ccncc3)CCOCC2)c1, the “Percent Effect” value is reported as 48.98%.
CCCc1nc(N2CCSCC2)c2c(n1)c(C)nn2CC was tested, and the “Percent Effect” value was -63.17%.
